A number with no mark means an inactive call. Results filed as inconclusive are left out. Active and inactive are the calls of the source. Unless noted, the call rests on the fitted dose curve; in most records, active means well fitted curve in the direction sought with a large enough effect; inconclusive means small, poorly fitted or top-dose-only effect, or another doubt; inactive means no such curve, though single readings can be large; an effect the other way counts as inactive or inconclusive.

Assay [1] deals with Cytochrome P450 2C9 (Homo sapiens) (UniProt P11712). Nature of the assay: qHTS Assay for Inhibitors and Substrates of Cytochrome P450 2C9 (AID 883). Further: nearly all actives have a fitted effect of over 60% in size. Further: potency means the concentration at half of the fitted maximal effect. On activity change, negative = inhibition: on the % scale 0 is the no-effect control and ±100 the full control effect. In a few lines: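 10nM CYP2C9 + 100uM Luciferin-H (=KM), 25mM KPO4; cpd 10 min 37C; NADPH regen, 60 min 37C; stop/detect with P450 Glo-Buffer 20 min; luminescence. Norm. to 57uM sulphaphenazole as full inhibition.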
Cytochrome P450 2C9 (Homo sapiens), sequence (P11712 whole entry, looked up): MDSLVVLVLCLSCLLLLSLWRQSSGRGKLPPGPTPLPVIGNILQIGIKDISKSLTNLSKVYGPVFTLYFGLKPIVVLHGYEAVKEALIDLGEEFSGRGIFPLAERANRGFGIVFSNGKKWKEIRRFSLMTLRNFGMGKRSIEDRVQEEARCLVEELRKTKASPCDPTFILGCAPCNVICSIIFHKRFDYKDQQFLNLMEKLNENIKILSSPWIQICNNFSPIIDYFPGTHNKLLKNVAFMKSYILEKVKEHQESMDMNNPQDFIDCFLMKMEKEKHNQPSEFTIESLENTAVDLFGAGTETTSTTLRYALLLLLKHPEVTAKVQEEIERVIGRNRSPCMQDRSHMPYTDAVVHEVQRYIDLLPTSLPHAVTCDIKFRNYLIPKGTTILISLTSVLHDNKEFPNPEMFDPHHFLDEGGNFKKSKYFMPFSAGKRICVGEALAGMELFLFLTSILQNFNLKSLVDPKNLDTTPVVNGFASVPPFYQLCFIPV
On the technique in general: In qHTS, concentration-response curves come from the screen itself.

The nature of assay [2]: Confirmation and Secondary Assay for Modulators of Hemoglobin Beta Chain Splicing at IVS2 705 locus (AID 930).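 Further: HeLa cells stably expressing the EGFP-705 splicing reporter; GFP fluorescence per well restored by corrected splicing of the IVS2-705 intron in EGFP; series mostly up to about 46 µM; % of control where 0% means no effect.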 In a few lines:
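Read-out: total peak GFP fluorescence per well (488 nm excitation, 500-520 nm emission) by laser-scanning cytometry. Cells: HeLa EGFP-705 splicing reporter, 2 days compound exposure in Optimem/2% FCS.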

Assay [3] is described as follows: qHTS Assay for Identification of Small Molecule Agonists for Hypoxia Response Element Signaling Pathway (AID 914; active means well fitted activation curve with a large enough effect in the signal ratio, with a control signal flat, not every such curve was filed as active; the % refers to the signal ratio; further: potency means the concentration at half of the fitted maximal effect; on activation: % of control where 0% means no effect). The conditions noted are these: ME-180 (cervical carcinoma) HRE-bla reporter, beta-lactamase ratio, CoCl2, 17 h; activation: stronger effect = higher value. In a few lines: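 HRE-bla ME-180 cells, overnight plating in Opti-MEM with 0.5% dialyzed FBS; cpd titration + EC50 CoCl2, 17 h, 37 degrees Celsius; CCF4 2.5 h RT; 460/530 nm ratio; AC50.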

In assay [4] the target is Cytochrome P450 2D6 (Homo sapiens) (UniProt P10635). The experiment in a line: qHTS Assay for Inhibitors and Substrates of Cytochrome P450 2D6 (AID 891). Further: potency means the concentration at half of the fitted maximal effect; nearly all actives have a fitted effect of over 60% in size. In a few lines:
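Human CYP2D6 (5 nM) with 30 uM Luciferin-ME EGE (at Km) in 100 mM KPO4, compound preincubated 10 min, then NADPH regeneration system for 60 min at room temperature. Luciferin read by luminescence; normalized to 1.43 uM quinidine.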

The target of assay [5] is Cytochrome P450 2C19 (Homo sapiens) (UniProt P33261). Nature of the assay: qHTS Assay for Inhibitors and Substrates of Cytochrome P450 2C19 (AID 899). Further: nearly all actives have a fitted effect of over 60% in size. Further: potency means the concentration at half of the fitted maximal effect. The method in brief: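 Luminescent read-out of luciferin formed from Luciferin-H EGE (10uM, equal to KM). Enzyme 5nM in 50mM KPO4; compound added, 10 min at 37C, then NADPH regenerating system for 60 min at 37C. Full inhibition defined by 57uM ketoconazole.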
Cytochrome P450 2C19 (Homo sapiens), sequence (P33261 whole entry, looked up): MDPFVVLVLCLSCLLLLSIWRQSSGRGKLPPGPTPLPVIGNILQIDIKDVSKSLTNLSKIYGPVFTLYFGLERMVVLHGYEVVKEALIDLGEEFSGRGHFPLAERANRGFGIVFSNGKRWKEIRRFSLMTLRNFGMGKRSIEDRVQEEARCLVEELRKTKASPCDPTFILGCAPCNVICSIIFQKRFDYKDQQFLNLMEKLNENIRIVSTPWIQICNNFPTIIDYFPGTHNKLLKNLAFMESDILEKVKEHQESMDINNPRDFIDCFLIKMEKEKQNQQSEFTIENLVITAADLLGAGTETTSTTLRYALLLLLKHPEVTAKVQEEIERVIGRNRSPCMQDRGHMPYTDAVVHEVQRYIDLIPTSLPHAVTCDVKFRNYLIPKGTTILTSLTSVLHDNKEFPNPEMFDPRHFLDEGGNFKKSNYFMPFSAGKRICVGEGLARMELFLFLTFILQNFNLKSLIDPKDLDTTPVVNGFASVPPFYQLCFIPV

Assay [6] has as its target Tyrosyl-DNA phosphodiesterase 1 (Homo sapiens) (UniProt Q9NUW8). Nature of the assay: Confirmation Assay for Inhibitors of Tyrosyl-DNA Phosphodiesterase (TDP1) (AID 489007). Further: potency means the concentration at half of the fitted maximal effect; nearly all actives have a fitted effect of over 40% in size. The conditions noted are these: recombinant human TDP1 enzymatic activity, dose-response. In a few lines: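 Recombinant E. coli-expressed Tdp1 (1 nM final) was preincubated with compounds 15 min at room temperature, then reacted 5 min with 15 nM 5'-biotin/3'-phosphotyrosine-FITC DNA substrate; cleavage read as loss of AlphaScreen signal (10 ug/ml beads, 10 min).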

The target of assay [7] is Dual specificity protein kinase CLK4 (Homo sapiens) (UniProt Q9HAZ1). Nature of the assay: qHTS Assay for Inhibitors of CDC-like Kinase 4 (Kinase-Glo Assay) (AID 1770). Further: nearly all actives have a fitted effect of over 65% in size. Further: potency means the concentration at half of the fitted maximal effect. The method in brief:
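Inhibition was judged from remaining ATP, measured by Ultra-Glo luciferase bioluminescence after Clk4 (25 nM) had acted on RS peptide at 1 uM ATP for 4.5 hours, room temperature.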

Assay [8] deals with DNA dC->dU-editing enzyme APOBEC-3G (Homo sapiens) (UniProt Q9HC16). The experiment in a line: qHTS for inhibitors of Vif-A3G interactions: Validation (AID 588379). Further: 0% is about no effect. In a few lines: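 HeLa cells stably expressing Vif and A3G-eYFP, 700 cells/well, incubated overnight at 37 deg C, then exposed to compound overnight at 37 deg C. Inhibition of Vif-mediated degradation read as increased yellow fluorescence (Ex 488/Em 500-530) by laser-scanning cytometry.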
DNA dC->dU-editing enzyme APOBEC-3G (Homo sapiens), sequence (Q9HC16 whole entry, looked up): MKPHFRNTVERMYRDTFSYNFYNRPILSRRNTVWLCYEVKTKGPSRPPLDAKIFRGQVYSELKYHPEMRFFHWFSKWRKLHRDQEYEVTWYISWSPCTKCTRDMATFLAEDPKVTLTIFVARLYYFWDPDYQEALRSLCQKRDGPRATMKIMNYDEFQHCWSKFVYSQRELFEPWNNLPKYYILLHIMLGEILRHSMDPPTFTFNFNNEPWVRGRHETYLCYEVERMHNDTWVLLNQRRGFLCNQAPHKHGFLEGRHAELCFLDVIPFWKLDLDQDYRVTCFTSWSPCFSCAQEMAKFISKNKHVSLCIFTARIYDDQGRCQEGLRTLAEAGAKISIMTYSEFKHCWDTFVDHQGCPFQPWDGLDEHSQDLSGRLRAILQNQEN

The target of assay [9] is Dual specificity protein kinase CLK4 (Homo sapiens) (UniProt Q9HAZ1). The experiment in a line: qHTS Assay for Inhibitors of CDC-like Kinase 4 (ADP-Glo Assay) (AID 1771). Further: nearly all actives have a fitted effect of over 70% in size. Further: potency means the concentration at half of the fitted maximal effect. On activity change, negative = inhibition: on the % scale 0 is the no-effect control and ±100 the full control effect. The method in brief:
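Clk4 (25 nM) was incubated 1 hr at room temperature with 100 uM RS repeat peptide and 1 uM ATP in buffer with 2 mM MgCl2, 0.5 mM EGTA, 2.5 mM DTT. ADP formed was quantified by ADP-Glo luminescence.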

Assay [10] addresses Guanine nucleotide-binding protein G(i) subunit alpha-1 (Homo sapiens) (UniProt P63096). Nature of the assay: qHTS Assay for Inhibitors of RGS12 GoLoco Motif Activity (Green Fluorophore) (AID 879).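 Further: 0% = labeled peptide with Gαi1 and full inhibition = labeled peptide alone without protein; negative values mean loss of peptide binding seen as reduced polarization.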 The method in brief:
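Fluorescence polarization assay: 50 nM Gαi1 with 10 nM FITC-labeled RGS12 GoLoco peptide in 10 mM Tris pH 7.5, 150 mM NaCl, 0.1 mM GDP, 0.05% NP40, 10 min at room temperature with compound.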

Assay [11] is described as follows: qHTS Assay for Identification of Small Molecule Agonists for Thrombopoietin (TPO) Signaling Pathway (AID 917). Further: on the % scale 0 is the no-effect control and ±100 the full control effect. The method in brief: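 We measured Glycoprotein IIb promoter–luciferase output in IL-3-starved Ba/F3 murine cells expressing the human TPO receptor after 24 hrs at 37 C with compounds and 26 pM TPO.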
Assay [12] concerns the target Muscarinic acetylcholine receptor M1 (Rattus norvegicus) (UniProt P08482). Nature of the assay: qHTS Assay for Antagonists of Acetylcholine Muscarinic M1 Receptor: Measurement of IP-One Response (AID 944). Further: nearly all actives have a fitted effect of over 75% in size. The method in brief:
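CHO cells expressing rat M1 receptor, recovered overnight, were pre-incubated 10 min with compound, then stimulated 30 min with carbachol at EC80 (200 nM) in LiCl-containing buffer, pH 7.4. IP1 accumulation was read by HTRF (620/665 nm).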

Assay [13] has as its target Pyruvate kinase (Leishmania mexicana) (UniProt Q27686). Nature of the assay: qHTS Validation Assay for Inhibitors of Leishmania Mexicana Pyruvate Kinase (AID 945).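 Further: 0% = DMSO only neutral control wells.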 In a few lines:
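Luminescent ATP detection (PKLight) after a 1 h room-temperature reaction of 0.2 nM LmPYK E451W mutant with 0.5 mM PEP and 0.1 mM ADP at pH 7.2. Activity is normalized to DMSO-only control wells.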

The target in assay [14] is Pyruvate kinase PKM (Homo sapiens) (UniProt P14618). The experiment in a line: qHTS Assay for Activators of Human Muscle Pyruvate Kinase (AID 954; active means well fitted curve in the direction sought with a large enough effect, not every such curve was filed as active;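 further: 0% = uninhibited enzyme and -100% = no enzyme or full thiadiazolimine inhibition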). In a few lines:
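Reaction: 0.1 nM purified PKM2 with 0.5 mM phosphoenolpyruvate and 0.1 mM ADP, room temperature, 1 h. Readout: luciferase-based ATP luminescence after stop reagent. Activators judged against a 0.3 nM enzyme column.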

The target in assay [15] is Alpha-galactosidase A (Homo sapiens) (UniProt P06280). Nature of the assay: Counterscreen for Glucocerebrosidase Inhibitors: qHTS Assay for Human alpha-Galactosidase at pH 4.5 (AID 992). Further: 0% is about no effect. In a few lines: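 Concentration-response curves (0.7 nM to 77 uM final) were modeled with the Hill equation to give AC50. Reactions: 2 nM enzyme, 80 uM fluorogenic alpha-galactoside, pH 4.5 citric acid buffer, 20 min, room temperature.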
Alpha-galactosidase A (Homo sapiens), sequence (P06280 whole entry, looked up): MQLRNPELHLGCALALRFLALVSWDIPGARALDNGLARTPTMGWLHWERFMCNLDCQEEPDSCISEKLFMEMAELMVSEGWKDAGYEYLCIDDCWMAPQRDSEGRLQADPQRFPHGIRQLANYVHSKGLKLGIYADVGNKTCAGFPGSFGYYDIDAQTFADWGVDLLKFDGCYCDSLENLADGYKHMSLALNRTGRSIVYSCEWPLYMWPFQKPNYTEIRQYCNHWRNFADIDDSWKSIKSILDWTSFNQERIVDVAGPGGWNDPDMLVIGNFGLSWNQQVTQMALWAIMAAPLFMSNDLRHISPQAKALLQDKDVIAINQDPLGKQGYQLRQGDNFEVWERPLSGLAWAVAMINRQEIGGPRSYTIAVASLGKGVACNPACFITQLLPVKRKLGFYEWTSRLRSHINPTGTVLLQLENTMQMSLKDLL
(Counterscreens check selectivity or assay interference.)

For assay [16], the target named is alpha-glucosidase (Oryza sativa, rice) (UniProt Q653V4). The experiment in a line: Counterscreen for Glucocerebrosidase Inhibitors: qHTS Assay for Rice alpha-Glucosidase at pH 5.0 (AID 997).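 Further: 0% = full activity with enzyme and -100% = basal without enzyme.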 In a few lines:
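Rice alpha-glucosidase (4 nM final) with 400 uM 4-methylumbelliferyl-alpha-D-glucopyranoside in citrate buffer pH 5.0, 20 min at room temperature, stopped at pH 10; fluorescence 365/440 nm, compounds 0.7 nM–77 uM, AC50 from Hill fits.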

Dual specificity protein kinase CLK4 (Homo sapiens), sequence (Q9HAZ1 whole entry, looked up): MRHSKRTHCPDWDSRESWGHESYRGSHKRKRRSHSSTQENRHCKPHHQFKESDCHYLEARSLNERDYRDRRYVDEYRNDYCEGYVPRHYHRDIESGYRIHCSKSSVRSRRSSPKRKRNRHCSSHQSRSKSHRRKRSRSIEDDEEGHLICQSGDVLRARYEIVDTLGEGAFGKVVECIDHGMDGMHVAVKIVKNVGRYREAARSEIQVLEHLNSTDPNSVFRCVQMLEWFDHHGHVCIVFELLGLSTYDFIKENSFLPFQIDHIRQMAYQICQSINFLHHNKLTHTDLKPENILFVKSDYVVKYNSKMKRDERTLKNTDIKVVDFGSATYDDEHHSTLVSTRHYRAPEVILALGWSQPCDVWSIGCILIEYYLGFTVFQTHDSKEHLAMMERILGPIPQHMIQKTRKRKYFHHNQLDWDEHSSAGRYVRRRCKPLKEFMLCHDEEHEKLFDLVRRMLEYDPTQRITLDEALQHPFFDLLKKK
Cytochrome P450 2D6 (Homo sapiens), sequence (P10635 whole entry, looked up): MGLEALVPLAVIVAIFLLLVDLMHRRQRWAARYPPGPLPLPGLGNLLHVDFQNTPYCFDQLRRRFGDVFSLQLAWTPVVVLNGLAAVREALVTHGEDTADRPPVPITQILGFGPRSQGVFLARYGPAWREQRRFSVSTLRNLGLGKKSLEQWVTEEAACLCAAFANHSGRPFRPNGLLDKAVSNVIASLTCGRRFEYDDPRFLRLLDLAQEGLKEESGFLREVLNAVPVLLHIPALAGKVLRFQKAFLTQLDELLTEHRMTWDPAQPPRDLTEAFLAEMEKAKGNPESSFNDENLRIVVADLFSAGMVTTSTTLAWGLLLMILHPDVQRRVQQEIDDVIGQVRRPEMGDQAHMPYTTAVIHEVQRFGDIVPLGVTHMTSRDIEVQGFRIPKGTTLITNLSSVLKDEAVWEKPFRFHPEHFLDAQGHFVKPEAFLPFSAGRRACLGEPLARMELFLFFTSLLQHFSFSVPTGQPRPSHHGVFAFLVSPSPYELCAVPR
Muscarinic acetylcholine receptor M1 (Rattus norvegicus), sequence (P08482 whole entry, looked up): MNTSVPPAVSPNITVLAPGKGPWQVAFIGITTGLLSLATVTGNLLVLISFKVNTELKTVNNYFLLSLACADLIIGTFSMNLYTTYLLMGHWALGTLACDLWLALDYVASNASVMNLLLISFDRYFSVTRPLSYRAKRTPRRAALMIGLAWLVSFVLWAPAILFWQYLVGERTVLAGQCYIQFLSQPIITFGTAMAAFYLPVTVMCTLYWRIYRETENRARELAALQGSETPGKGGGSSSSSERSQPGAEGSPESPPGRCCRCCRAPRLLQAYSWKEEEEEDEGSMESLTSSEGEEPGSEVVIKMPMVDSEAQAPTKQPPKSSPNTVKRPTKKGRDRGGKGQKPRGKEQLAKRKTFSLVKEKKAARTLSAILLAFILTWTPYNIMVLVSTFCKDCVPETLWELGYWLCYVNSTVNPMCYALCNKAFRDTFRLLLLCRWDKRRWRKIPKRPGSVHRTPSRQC
Guanine nucleotide-binding protein G(i) subunit alpha-1 (Homo sapiens), sequence (P63096 whole entry, looked up): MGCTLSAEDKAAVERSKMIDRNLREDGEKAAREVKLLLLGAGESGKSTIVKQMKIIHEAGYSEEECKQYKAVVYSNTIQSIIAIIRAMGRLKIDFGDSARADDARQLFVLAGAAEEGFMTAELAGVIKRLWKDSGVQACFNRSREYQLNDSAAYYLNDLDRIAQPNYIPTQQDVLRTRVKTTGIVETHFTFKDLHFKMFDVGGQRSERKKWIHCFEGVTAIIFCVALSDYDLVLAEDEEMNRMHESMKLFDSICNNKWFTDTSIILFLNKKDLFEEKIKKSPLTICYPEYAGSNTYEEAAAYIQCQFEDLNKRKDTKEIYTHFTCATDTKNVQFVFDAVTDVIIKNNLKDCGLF
Pyruvate kinase (Leishmania mexicana), sequence (Q27686 2-499 E452W): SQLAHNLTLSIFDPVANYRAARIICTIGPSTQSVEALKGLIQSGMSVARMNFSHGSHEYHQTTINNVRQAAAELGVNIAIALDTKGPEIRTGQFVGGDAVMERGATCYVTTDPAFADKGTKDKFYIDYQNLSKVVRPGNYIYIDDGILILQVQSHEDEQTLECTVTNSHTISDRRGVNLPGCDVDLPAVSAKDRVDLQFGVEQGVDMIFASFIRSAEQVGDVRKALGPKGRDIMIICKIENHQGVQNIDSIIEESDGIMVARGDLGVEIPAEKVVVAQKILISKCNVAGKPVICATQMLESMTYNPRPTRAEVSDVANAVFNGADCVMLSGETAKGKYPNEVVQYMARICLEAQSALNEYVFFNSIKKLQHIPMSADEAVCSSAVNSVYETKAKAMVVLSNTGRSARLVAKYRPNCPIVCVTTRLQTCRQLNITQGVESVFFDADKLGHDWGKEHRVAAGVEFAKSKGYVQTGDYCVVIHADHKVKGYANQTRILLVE
Tyrosyl-DNA phosphodiesterase 1 (Homo sapiens), sequence (Q9NUW8 whole entry, looked up): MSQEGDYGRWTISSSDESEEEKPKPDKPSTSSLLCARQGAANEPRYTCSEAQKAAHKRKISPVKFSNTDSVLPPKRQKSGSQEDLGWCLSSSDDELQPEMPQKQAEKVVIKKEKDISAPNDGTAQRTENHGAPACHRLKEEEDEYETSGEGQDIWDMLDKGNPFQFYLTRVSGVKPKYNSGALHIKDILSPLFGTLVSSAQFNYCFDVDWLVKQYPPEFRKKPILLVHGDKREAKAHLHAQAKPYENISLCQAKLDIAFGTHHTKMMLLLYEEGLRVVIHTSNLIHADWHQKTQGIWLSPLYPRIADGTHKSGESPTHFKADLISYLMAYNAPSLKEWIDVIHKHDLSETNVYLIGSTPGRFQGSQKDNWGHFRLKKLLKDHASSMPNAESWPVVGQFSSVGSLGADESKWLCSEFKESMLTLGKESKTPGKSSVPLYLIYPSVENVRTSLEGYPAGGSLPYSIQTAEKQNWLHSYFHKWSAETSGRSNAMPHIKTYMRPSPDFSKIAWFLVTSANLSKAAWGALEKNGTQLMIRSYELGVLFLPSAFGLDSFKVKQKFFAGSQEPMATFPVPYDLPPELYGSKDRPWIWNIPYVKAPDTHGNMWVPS

Take `O=C(c1cc(C(F)(F)F)cc(C(F)(F)F)c1)N1CCC2(CC1)CN(c1ccncc1)C2`: the Potency in assay [1] is 3.98 µM (active).
Consider `COc1ccc2[nH]cc(CCNc3ccnc(-c4cccc(NS(C)(=O)=O)c4)n3)c2c1`, for which, in assay [2], the result was inactive.
Consider `O=c1c(-c2ccc(F)cc2)nc2cnc(N3CCOCC3)nc2n1-c1ccccc1`, for which the Potency in assay [3] is 1.26 µM (active).
With `Cn1cccc1C(=O)N1CCC2(CCCN(Cc3ccncc3)C2)CC1`, the Potency in assay [1] was 1.58 µM (active); in assay [4], 7.94 µM (active).
On to `c1nc(NCCN2CCOCC2)c2cc(-c3ccc4c(c3)OCO4)ccc2n1`, for which the Potency in assay [4] is 7.94 µM (active). Besides, the outcome in assay [2] was inactive.
For `CNc1nc(-c2ccccc2C(F)(F)F)nc2ccccc12`, the result in [2] was inactive.
For the compound `CN(C)Cc1ccccc1-c1nccc(NCc2cccs2)n1`, the Potency in assay [4] is 1.58 µM (active). Further, the call in assay [2] was inactive.
For `Cc1ccccc1-c1nc(NCc2cccnc2)c2ccccc2n1`, the compound was called inactive in assay [2].
On to `FC(F)(F)c1ccccc1-c1cncnc1Nc1ccccc1`, for which the Potency in assay [5] is 7.94 µM (active). The call in assay [2] was inactive.
In the case of `CC(=O)NCCNc1ncncc1-c1ccccc1C(F)(F)F`, the result in assay [2] was inactive.
For the compound `Cc1noc(C)c1-c1ccc2ncnc(NC3CC3)c2c1`, the compound was called inactive in assay [2].
`N#Cc1cccc(-c2ccc3ncnc(NCc4cccnc4)c3c2)c1`: the call in assay [2] was inactive.
In the case of `CNc1ncnc2ccc(-c3cccc(NS(C)(=O)=O)c3)cc12`, the call in assay [2] was inactive.
As for `CN(C)C(=O)c1ccc(-c2cncnc2NCc2cccs2)cc1`, in assay [2], the call was inactive. The Potency in [6] is 1.78 µM (active).
Turning to `CS(=O)(=O)Nc1cccc(-c2nccc(-n3ccnc3)n2)c1`, the activation in assay [3] was -11.9%. Also, the call in [2] was inactive.
As to `Cc1cccc(CNc2ncnc3ccc(-c4c(C)noc4C)cc23)c1`, the call in assay [2] was inactive.
For `Cc1cnc(CNc2cc(-c3ccoc3)ncn2)cn1`, the result in assay [2] was inactive.
Take `Cc1cnc(CNc2ncnc3ccc(-c4ccccc4CN(C)C)cc23)cn1`: the activity change, negative = inhibition in assay [1] was 39% [at 2.29 µM]. Besides, the Potency in [4] is 2.51 µM (active). Moreover, the compound was classed as inactive in assay [2].
Regarding `CN(C)c1ccc(-c2nc(N(C)C)c3ccccc3n2)cc1`, in assay [4], the Potency was 7.94 µM (active). The call in [2] was inactive.
Regarding `O=C(O)c1cc(=O)c2cccc(O)c2[nH]1`, the call in assay [2] was inactive.
On to `COc1ccc(-n2c(=O)c(-c3ccc(Cl)cc3)nc3cnc(N(C)C)nc32)cc1`, for which, in [3], the Potency was 3.16 µM (active). For the same compound, the Potency result in assay [7] is “inactive”.
On to `CCCCCCCCCCCCCC(=O)O[C@H](CC(=O)O)C[N+](C)(C)C`, for which the call in assay [8] was inactive.
Still for that read-out and setting: to `OC[C@H]1O[C@@H](n2cnc3c(NCc4ccco4)ncnc32)[C@H](O)[C@@H]1O` belongs “inactive”.
Take `COc1cccc(Cn2c(=O)c(-c3ccc(F)cc3)nc3cnc(N4CCOCC4)nc32)c1`: in [3], the Potency is 3.16 µM (active). For the same compound, the Potency entry in assay [7] and in assay [9] was “inactive” throughout.
Consider `COc1ccccc1CNc1nc(-c2ccc3c(c2)OCO3)nc2ccccc12`, for which the Potency entry in assay [7] is “inactive”.
As to `Cn1cc(C(F)(F)F)nc1-c1ccc(OC[C@@H](O)CNCCOc2ccc(O)c(C(N)=O)c2)cc1`, the Potency result in assay [10] and in assay [12] was “inactive” throughout. Besides, the compound was classed as inactive in assay [11], in assay [13], in assay [14], in [15], in assay [16] and in assay [8].
Turning to `O=c1c(-c2ccc(Cl)cc2)nc2cncnc2n1Cc1ccccc1Cl`, in assay [5], the Potency is 3.98 µM (active). In assay [3], the activation is 25.2%.
Turning to `O=c1c(-c2cc(F)cc(F)c2)nc2cncnc2n1Cc1ccccc1Cl`, the Potency in [1] was 3.98 µM (active); in assay [5], 1.58 µM (active). In addition, the Potency entry in assay [7] and in [9] was “inactive” in each case.
On to `CS(=O)(=O)Nc1cccc(-c2ccc3ncnc(NCc4cccnc4)c3c2)c1`, for which the activation in assay [3] was -27.3%. Besides, in [2], the result was inactive.
As to `N[C@H](C(=O)O)c1ccc(O)c(C(=O)O)c1`, the Potency entry in [5] is “inactive”. Moreover, the result in assay [8] was inactive.
On to `CN(C)c1ncc2nc(-c3ccc(F)cc3)c(=O)n(-c3ccccc3)c2n1`, for which the Potency entry in assay [7] and in [9] was “inactive” in each case.
For `COc1ccc(Oc2ncc3nc(-c4ccc(F)cc4)c(=O)n(C)c3n2)cc1`, the activation in assay [3] was 16.5%.
Regarding `CS(=O)(=O)Nc1cccc(-c2ccc3ncnc(Nc4ccc(F)cc4)c3c2)c1`, in [2], the compound was classed as inactive.
For `Clc1cccc2c1CN(C1=NCCN1)C2`, in assay [8], the call was inactive.
For `COc1ccc2[nH]cc(CCNc3nc(-c4cccc(C#N)c4)nc4ccccc34)c2c1`, the Potency in assay [9] is 28.2 µM (active).
With `N#CCCn1c(=O)c(-c2cccs2)nc2cnc(N3CCOCC3)nc21`, the activation in assay [3] is 21.6%. The Potency result in assay [7] and in [9] was “inactive” throughout.
Consider `COc1cc(C)c2c(c1C=O)Oc1c(c(C)c(O)c3c1C(O)OC3=O)OC2=O` (stereo not drawn), for which, in [2], the compound was classed as inactive.
In the case of `COc1ccc(CNc2ncnc3ccc(-c4c(C)noc4C)cc23)c(OC)c1`, the Potency in assay [3] was 2 µM (active); in assay [7], 10 µM (active); in [9], 15.8 µM (active).

The values above are taken from PubChem BioAssay (NCATS).
